Screening results from PubChem BioAssay.
DPM-DC inhibit: S. pneumoniae DPM-DC inhibition; AID 556; calls only at 10 µM; purified DPM-DC, PK/LDH coupled NADH fluorescence; 65,000 tested, 0.49% active;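 active = the 320 compounds with the highest percent inhibition in the single-dose primary screen, excluding strongly autofluorescent ones, cut at about 32% in these data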;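 also: kinetic rate of NADH fluorescence loss reporting ADP formed by the decarboxylase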
MK inhibit: blocks S. pneumoniae mevalonate kinase | purified MK, PK/LDH-coupled NADH absorbance 340 nm | inhibition, % at 10 µM | 65,000 tested, 0.48% active | AID 555;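 active = ranked among the strongest by inhibition in the single 10 µM screen, a fixed top-ranked set picked for dose follow-up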
A340 absorber: absorbance at 340 nm. AID 708. compound absorbance at 340 nm, fold over control. 65,000 tested, under 10 active. fold change at 10 µM;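 active = at 10 µM dose, initial 340 nm absorbance at least 2 fold that of control wells; inactive = change under 2 fold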;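 also: initial absorbance extrapolated from kinetic A340 decline of NADH oxidation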
PMK inhibit: S. pneumoniae PMK inhibition; 65,000 tested, 0.49% active; purified PMK, PK/LDH-coupled NADH absorbance 340 nm; inhibition, % at 10 µM;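 active = top-ranked compounds by inhibition in the single 10 µM screen, taking a fixed number of the strongest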;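 also: 0% = full reaction with DMSO carrier and 100% = background rate without enzyme reaction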
NADH enzymes: blocks coupling enzymes of NAD/NADH assays. coupled PK/LDH NADH assays, four targets. IC50, µM (top dose mostly 10 µM), for the others: top-dose inhibition. 65,000 tested, 0.02% active;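 active = single-dose screening hits from any of four coupled enzyme assays that gave an IC50 when retested across doses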;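 also: the DPM-DC format reads NADH fluorescence rather than 340 nm absorbance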
Autofluor 339: intrinsic fluorescence of library compounds, ex339/em460 – biochemical, MLSMR library, data from DPM-DC assay, artefact control, profiling panel | compound autofluorescence, ex339/em460 nm, NADH buffer; stronger effect = higher value; 1 = no-compound wells, NADH background | fluorescence fold increase at 10 µM | 65,000 tested, 5.5% active | AID 709;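 active = at 10 µM, mean starting fluorescence two-fold or more over control wells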;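 also: signal is the first read of a kinetic run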
* marks the source's active call; other numbers are inactive results; i = inactive; . = no result shown; + = active, no number. In the library only some 6.5% were active in any assay of this set; here they are far more common.

SMILES | DPM-DC inhibit | MK inhibit | A340 absorber | PMK inhibit | NADH enzymes | Autofluor 339
Cc1c(C(=O)NCc2ccc3c(c2)OCO3)sc2nc(-c3ccccc3)cn12 | + | 12 | 1.1 | 9 | 18% | 1
CCN(CC)S(=O)(=O)c1ccc(NC2c3ccccc3C(=O)N2Cc2ccc3c(c2)OCO3)cc1 (stereo not given) | i | 6 | 1 | 0 | 2% | 1.1
CCOC(=O)CCc1c(C)nc2cc(-c3ccccc3OC)[nH]n2c1=O | i | 2 | 1.1 | 4 | 8% | 1.5
COCCCNC(=O)c1c(N)n(-c2ccc3c(c2)OCO3)c2nc3ccccc3nc12 | i | 3 | 1.1 | 3 | 5% | 2.7*
O=C(Cc1cn2ccsc2n1)OCc1nc2ccccc2s1 | i | 1 | 1 | 25* | 9% | 1
O=c1c2ccccc2c2ccccc2c(=O)n1Cc1ccco1 | i | 11 | 1 | 2 | 7% | 1.1
Cc1ccc(C2NC(=O)NC3=C2CCc2ccccc23)cc1 (stereo not given) | i | 9 | 1 | 12 | 8% | 2.6*
COc1ccc(-c2nnc3sc(COc4ccccc4)nn23)cc1 | i | 0 | 1 | 10 | 3% | 1.1
COc1ccc2[nH]c(C(=O)O)c(NS(=O)(=O)c3ccc(OC)c(OC)c3)c2c1 | i | 4 | 1.1 | 11 | 14% | 2.2*
CC1(C)Cc2c(sc3nn[nH]c(=O)c23)CO1 | i | 11 | 1.1 | 10 | 7% | 1.1
Cc1nc(Sc2nnnn2C)c2c3c(sc2n1)CCC3 | . | 11 | 1.1 | 10 | 11% | 2.1*
COC(=O)c1ccc(CSc2ncnc3c2nnn3-c2ccc(OC)cc2)o1 | i | 5 | 1 | 3 | 2% | 1.1
Fc1cccc(Nc2ncnc3c2cnn3-c2ccccc2)c1 | i | 6 | 1 | 6 | 3% | 1.5
Nc1nc2c(s1)CCc1c-2cnn1-c1ccccc1 | + | 0 | 0.95 | 5 | 21µM* | 0.86
CC1(C)C(C=C(Cl)Cl)C1C(=O)N1CCN(c2ccccc2)CC1 (stereo not given) | + | 9 | 1.1 | 0 | 14% | 1.2
CC1CCCN(S(=O)(=O)c2cccc(-c3cn4cccnc4n3)c2)C1 (stereo not given) | . | 14 | 1.1 | 11 | 13% | 3.6*
O=C(CSc1nnc2sc3ccccc3n12)NCc1ccc2c(c1)OCO2 | i | 4 | 1 | 16 | 7% | 1.1
CC1N=C2c3ccccc3N=C(SCc3cc(=O)n4ccccc4n3)N2C1=O (stereo not given) | i | 9 | 1.1 | 8 | 6% | 1.4
O=C(O)c1ccc2cccc(Cl)c2c1O | i | 5 | 1.1 | 8 | 12% | 2.5*
O=C(CSc1nc2ccccc2o1)NCCOc1ccccc1 | i | 5 | 1 | 5 | 3% | 1.1
O=C(NCc1cccs1)C1CCCN(c2nc3ccccc3o2)C1 (stereo not given) | i | 10 | 0.99 | 25* | 12% | 1.1
COc1ccccc1-n1c(SCC(=O)Nc2ccccc2C)nc(O)cc1=O | i | 9 | 1 | 7 | 5% | 1.1
CCOC(=O)c1[nH]c2ccc(OC)cc2c1NC(C)=O | . | 11 | 1.1 | 5 | 8% | 3.5*
CCN1CCN(Cc2c(O)c(Cl)cc3c(C)cc(=O)oc23)CC1 | . | 0 | 1.1 | 0 | 0% | 2.2*
O=C(NC1CCCC1)c1ccc(S(=O)(=O)N2CCCC2)cc1 | i | 6 | 1 | 11 | 2% | 2.1*
N#Cc1c(N)nc(SCC(=O)NCCc2ccccc2)c(C#N)c1-c1cccs1 | . | 7 | 1.1 | 0 | 4% | 2.3*
Cc1ccc(-c2c(C)c(-c3ccc(F)cc3)nc(N)c2C#N)o1 | i | 7 | 1.1 | 11 | 6% | 3*
c1ccc2[nH]c(-c3ccnc4ccccc34)nc2c1 | . | 8 | 1.1 | 13 | 11% | 2.1*
CCN(CC)CCNC(=O)c1cc2c(=O)n(C)c3ccccc3c2n1C | i | 3 | 1.1 | 0 | 4% | 1.7
CCCCc1cc(=O)oc2cc(C)c(CN3CCCC3)c(O)c12 | i | 4 | 1.1 | 6 | 5% | 1.2
